High-throughput results deposited in PubChem by National Center for Advancing Translational Sciences (NCATS).
KB-V1 cytotox: KB-V1 MDR subline cytotoxicity; Potency, µM (titrated, usually from 46.1 µM), hits mostly cytotoxic; 400,000 compounds, 3.4% hits; KB-V1 MDR cells viability, CellTiter-Glo, 72 h; further: nearly all actives have a fitted effect of over 60% in size
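qHTS viability screen in drug-selected KB-V1 MDR cells: 72 h compound treatment at 37 degrees C, ATP luminescence end point.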
HT1080NT lethal: kills 2HG-producing HT-1080-NT fibrosarcoma cells; HT-1080-NT fibrosarcoma viability, CellTiter-Glo ATP luminescence, 48 h; Potency, µM (doses to about 46.1 µM), without a hit: at the top dose activity, negative = less viability, most hits filed as cytotoxic; 360,000 compounds, 1.6% hits; AID 686970;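 further: NT is the 2HG producing partner of a matched IDH1 knockdown line; 0% = DMSO-treated cells and -100% = media-only wells without cells; nearly all actives have a fitted effect of over 55% in size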
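A 48-hour cytotoxicity screen used HT-1080-NT cells plated 2 hours before compound delivery. ATP-based CellTiter-Glo luminescence measured viability, normalized to DMSO and no-cell controls.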
KB-3-1 tox: kills parental KB-3-1 adenocarcinoma cells; 400,000 compounds, 1.4% hits; KB-3-1 viability, CellTiter-Glo ATP luminescence, 72 h; Potency, µM (doses to about 46.1 µM), actives largely listed as cytotoxic; further: nearly all actives have a fitted effect of over 60% in size
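KB-3-1 parental drug-naive adenocarcinoma cells in DMEM/10% FBS, incubated 72 h at 37 C with pin-transferred compounds across a concentration series. Viability by CellTiter-Glo luminescence; concentration-response curves fitted after normalization.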
HT1080 IDH1KD tx: toxicity to HT-1080 IDH1 knockdown cells (counter line) | Potency, µM (top dose mostly 46.1 µM), inactives show at the highest dose activity, negative = toxicity, actives largely listed as cytotoxic | HT-1080 IDH1 knockdown viability, ATP luminescence, 48 h | AID 686971 | 360,000 compounds, 2% hits;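 further: 0% = DMSO wells and -100% = cell-free medium wells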
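IDH1KD HT-1080 cells, 750/well, RPMI + 5% FBS; compound pinned after 2 h settling; 48 h, 37 °C; CellTiter-Glo luminescence; % activity normalised to DMSO and no-cell wells; curves fitted, classed by r2 and efficacy.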
* = called active by the depositor; ! = not active in a repeat; [ ] = dose if it differs, or a comment. Rows were chosen to be rich in hits. Some 5.7% of all compounds tested hit in one or more screens of this group. The call rests on the fitted dose curve; in most records, active means well fitted curve in the direction sought with a large enough effect; inconclusive means small, poorly fitted or top-dose-only effect, or another doubt; inactive means no such curve, though single readings can be large; an effect the other way counts as inactive or inconclusive. Unless noted, on the % scale 0 is the no-effect control and ±100 the full control effect; potency means the concentration at half of the fitted maximal effect.

O=C(Cc1ccc(Cl)cc1)Nc1ccc(SC(F)F)cc1 was read as KB-V1 cytotox 21µM*, HT1080NT lethal -1%, KB-3-1 tox inconclusive and HT1080 IDH1KD tx -7%.
For CN1CCN(C2Cc3ccccc3Sc3ccc(Cl)cc32)CC1 (configuration not stated) the results were KB-V1 cytotox inconclusive, HT1080NT lethal -8%, KB-3-1 tox inactive and HT1080 IDH1KD tx 4%.
Screening CCn1c(SC(C)C(=O)Nc2ccc(C)cc2)nnc1-c1ccccc1 (configuration not stated) returned KB-V1 cytotox inactive and KB-3-1 tox inactive.
Cc1cc(C)cc(C(=O)NC(CC(N)=O)c2ccc(N3CCC(Cc4ccccc4)CC3)c([N+](=O)[O-])c2)c1 (configuration not stated) was read as KB-V1 cytotox inactive, HT1080NT lethal -2%, KB-3-1 tox inactive and HT1080 IDH1KD tx -4%.
`O=C(Nc1ccc(Cl)cc1)N1CCSC1=NCc1ccccc1` gave KB-V1 cytotox inactive, HT1080NT lethal 3%, KB-3-1 tox inactive and HT1080 IDH1KD tx 3%.
COc1ccccc1N=C1NC(=O)/C(=C/c2ccc(N(C)C)cc2)S1 was read as KB-V1 cytotox 7.3µM*, HT1080NT lethal 7.3µM*, KB-3-1 tox 10µM* and HT1080 IDH1KD tx 3.3µM*.
For Cc1ccc(-c2nnn(CC(=O)N(CC(=O)NCC3CCCO3)c3ccc(F)c(Cl)c3)n2)o1 (configuration not stated) the results were KB-V1 cytotox 15µM*, HT1080NT lethal 2%, KB-3-1 tox inactive and HT1080 IDH1KD tx -6%.
`Cc1[nH]nc(N=CC2=C(O)CC(c3ccco3)CC2=O)c1-c1ccc(Cl)cc1` (configuration not stated) gave KB-V1 cytotox 16µM*, HT1080NT lethal -1%, KB-3-1 tox inactive and HT1080 IDH1KD tx -13%.
Screening Cc1cc2nc(C3CCN(Cc4nnnn4Cc4ccccc4)CC3)[nH]c2cc1C returned KB-V1 cytotox inconclusive, HT1080NT lethal 2.5µM*, KB-3-1 tox inconclusive and HT1080 IDH1KD tx inconclusive.
Screening COc1ccc(CN([C@H](CO)CC(C)C)S(=O)(=O)N(Cc2ccccc2)[C@H](CO)CC(C)C)cc1 returned KB-V1 cytotox 16µM*!, HT1080NT lethal 16µM*, KB-3-1 tox inconclusive and HT1080 IDH1KD tx 6.5µM*.
CCn1cc(C(=O)OCC(=O)Nc2cc(Cl)ccc2OC)c(=O)c2ccc(C)nc21 was read as KB-V1 cytotox inactive and KB-3-1 tox inactive.
`Cc1cc(C)c(C#N)c(SCc2ccccc2[N+](=O)[O-])n1` gave KB-V1 cytotox 23µM*, HT1080NT lethal 7%, KB-3-1 tox inactive and HT1080 IDH1KD tx 9%.
For COc1ccc(OC)c(S(=O)(=O)N2CCN(c3ccccn3)CC2)c1 the results were KB-V1 cytotox inactive, HT1080NT lethal -25%, KB-3-1 tox inactive and HT1080 IDH1KD tx 2%.
`CC[N+]1(C)CCC(O)(/C=C/c2ccccc2)C(C(=O)/C=C/c2ccccc2)C1` (configuration not stated) gave KB-V1 cytotox inconclusive, HT1080NT lethal -17%, KB-3-1 tox inconclusive and HT1080 IDH1KD tx 7.3µM*.
`Cc1ccc(S(=O)(=O)NCCN=C(CN2CCOCC2)NS(=O)(=O)c2ccc(C)cc2)cc1` gave KB-V1 cytotox inactive, HT1080NT lethal 1%, KB-3-1 tox inactive and HT1080 IDH1KD tx 10%.
Screening O=C(CN1CCN(S(=O)(=O)c2ccccc2)CC1)Nc1ccccc1C(=O)c1ccccc1 returned KB-V1 cytotox 3.7µM*, HT1080NT lethal -28%, KB-3-1 tox inconclusive and HT1080 IDH1KD tx inconclusive.
Screening CCC(=O)Nc1cccc(C(=O)/C=C/c2cc(Br)ccc2OC)c1 returned KB-V1 cytotox 18µM*, HT1080NT lethal 8.2µM*, KB-3-1 tox inactive and HT1080 IDH1KD tx 8.2µM*.
`CCOCCc1nn2c(=O)cc(COC(=O)c3ccccc3OC)nc2s1` gave KB-V1 cytotox inactive and KB-3-1 tox inactive.
`O=C(NCCC1CCCCN1S(=O)(=O)c1ccccc1)C(=O)NC1CCCC1` (configuration not stated) gave KB-V1 cytotox inconclusive, HT1080NT lethal 1%, KB-3-1 tox inactive and HT1080 IDH1KD tx 3%.
`O=C(C(Cl)Cl)N1c2ccccc2OCC1c1ccccc1` (configuration not stated) gave KB-V1 cytotox inconclusive, HT1080NT lethal -10%, KB-3-1 tox 18µM* and HT1080 IDH1KD tx -19%.
